In PubChem BioAssay AID624305 (National Center for Advancing Translational Sciences (NCATS), 2012):
Results filed as inconclusive are left out. The source made the active and inactive calls. Calls follow the shape of the dose curve; as a rule, active = well fitted activation curve with a large enough effect; inconclusive = small, poorly fitted or top-dose-only effect; inactive = no such curve, though single readings can be large or run the other way.

Experiment: qHTS assay for re-activators of p53 using a Luc reporter: Hit Validation; also: nearly all actives have a fitted effect of over 75% in size; as to activation: 0% is about no effect
Conditions: p53-responsive luciferase reporter cells, luminescence, H1299 line expressing heat-sensitive Ala138Val p53; series mostly up to 46.1 µM; activation: at the top concentration
In short: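 Hit confirmation with a 1:5 dilution series, at 37 deg C for 24 hrs, in H1299 cells co-expressing temperature-sensitive p53-A138V and p53-responsive luciferase. Nocodazole served as control; luminescence read after 10 min with detection reagent.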
Potency is read from the fitted curve at half-maximal effect.

Potency, active:
Cc1ccnc(NC(=O)c2sc3cc(Cl)ccc3c2Cl)c1 2.91 µM, CCc1cc2c(=O)c(-c3ccc4c(c3)OCCO4)coc2cc1OS(C)(=O)=O 4.61 µM, O=C(N/N=C1\CCc2ccccc21)c1ccccc1O 1.03 µM, Cc1cc(=O)[nH]c(N/N=C/c2ccccn2)n1 13 µM, O=C(COc1ccccc1Cl)Nc1ccc(Cl)cn1 20.6 µM, Nc1nonc1-n1nnc(C(=O)N/N=C/c2ccc(Br)cc2)c1CSC1=NCCS1 3.66 µM, O=C(c1cnn(-c2ccccc2)c1)c1ccccc1O 1.46 µM, CCOc1ccc(NC(=O)/C=C/c2ccccc2)c([N+](=O)[O-])c1 5.17 µM, C=CCOc1c(OC)cc(/C=N/Nc2cccc(C(=O)O)c2)c(Br)c1Br 13 µM, O=C(COC(=O)c1ccc(-c2nnc(-c3ccccc3)o2)cc1)c1ccccc1 2.91 µM, CC(C)CCn1cnc2c(sc3nc4c(cc32)CSC(C)(C)C4)c1=O 0.517 µM, Cc1ccc(OC(=O)c2cccc(S(=O)(=O)N3CCCC3)c2)c(-n2nc3ccccc3n2)c1 3.66 µM, CC(=O)c1ccc(NC(=O)CCc2nnc3ccc(NCc4ccco4)nn23)cc1 11.6 µM, Cc1ccc(NC(=O)/C=C/c2ccc([N+](=O)[O-])s2)c(C)c1 2.91 µM, O=C(Oc1ccccc1/C=C\C(=O)c1cc2ccccc2o1)c1cccc(F)c1 0.206 µM, Cc1ccc(Nc2nc(N)nc(CSc3nccn3C)n2)cc1 2.31 µM

activation, inactive:
Cc1ccc(C2C(C#N)=C(N)Oc3cc4c(cc32)OCO4)cc1 (stereo not drawn) 27.1%, CCCCc1ccc(NC(=S)Nc2ccc(Nc3ccc(OC)cc3)cc2)cc1 -6.25%, O=C(Nc1ccc(COc2ccccc2)cc1)c1cccc([N+](=O)[O-])c1 21.9%, C=CCSC1=N/C(=C\c2cc(OCC)c(OC(C)=O)c([N+](=O)[O-])c2)C(=O)S1 4.17%, Cc1cc(Br)c(S(=O)(=O)NCCN2CCOCC2)cc1C 6.25%, Cc1cccc(Nc2cc(=O)[nH]c(=O)[nH]2)c1C 0%, Cc1ccc(CSc2nc3ccncc3[nH]2)cc1 -42.2%, O=C(N/N=C/C1C(c2ccccc2)C1(Cl)Cl)c1cccc(Cl)c1 (stereo not drawn) -6.77%, O=C(Nc1cccc(N=Cc2cc(Cl)cc(Br)c2O)c1)c1ccco1 6.77%, CCOc1ccc(NC(=O)C(c2ccccn2)N(C(=O)CCl)c2ccc(OC)cc2)cc1 (stereo not drawn) 40.6%, Cc1ccc(C(=O)c2c3ccc([N+](=O)[O-])cc3[n+]([O-])n2CCCN)cc1 15.1%, O=C(CC(=O)c1ccccc1O)c1cccc(F)c1 22.4%, C=Cc1ccc(Cn2c(=O)n(CCCOC)c(=O)c3sccc32)cc1 -8.85%, O=C(O)/C=C/c1nc(-c2ccccc2)n2ccccc12 9.9%, COc1ccc(C(=O)NC2CCc3ccccc32)cc1OC1CCN(C(C)C)CC1 (stereo not drawn) 28.6%, CCCC(=O)NC(c1cccs1)c1cc([N+](=O)[O-])c2cccnc2c1O (stereo not drawn) 14.6%, COc1ccccc1-c1c(C)nn2c(C)c(C(C)=O)cnc12 -1.56%, Cc1csc(NC(=O)CSc2nnc(-c3cccs3)n2C)n1 10.9%, CCOC(=O)N1CCN(S(=O)(=O)c2ccc(C(=O)NNc3nc4cc(C)cc(C)c4s3)cc2)CC1 6.68% [at 9.22 µM], CN(C)CCN(CC1CCCN(Cc2ccccc2F)C1)C(=O)c1ccc(F)cc1 (stereo not drawn) 6.77%, O=C(Cc1ccccc1)Nc1ccc(NC(=O)c2cccnc2)cc1 12%, Cc1ccc(C(=O)N2CC(=O)Nc3ccc(F)cc3C2c2ccc(F)cc2)cc1[N+](=O)[O-] (stereo not drawn) -19.3%
